# In PubChem BioAssay AID2132 (NMMLSC, 2009):
# Activity calls are given as the source filed them.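 How the source made its calls: active means inhibition above 20%; inactive means the rest.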 Peptide text beside a SMILES is read from it. * marks the point of attachment. Cbz = O=C(OCc1ccccc1)*
# Assay: yeast 26S proteasome protease site inhibitors – biochemical, fluorogenic peptides, secondary, counter-screen for 26S proteasome disassembly project (AID 2132)
# Conditions: fluorogenic peptide cleavage rate, with Suc-LLVY-amc, at 100 µM, hits give high values
row,SMILES,inhibition
1,CC(C)C[C@@H](C=O)NC(=O)[C@H](CC(C)C)NC(=O)[C@H](CC(C)C)NC(=O)OCc1ccccc1 (Cbz-Leu-Leu-Leu-aldehyde),97% (active)
2,CC(=O)N1C(=O)C(=C2C=C(C)OC(C)=C2)c2ccccc21,45% (active)
